From PubChem BioAssay (EPA / NIEHS)
Results filed as inconclusive are left out. The source made the active and inactive calls. The calls were made as follows, unless noted: active = hit-call score of the fitted dose curve at least 0.9, where 1 is the maximum; inconclusive = response in the unintended direction; inactive = score below 0.9.

Assays:
[1] = read-out: Transforming Growth Factor (TGFA), TGFA (gene 7039); assay: LTEA_HepaRG_TGFA: Life Technologies and Expression Analysis (LTEA) Assay for Transforming Growth Factor (TGFA) using HepaRG (AID 2283532; active = hit-call score of the fitted dose curve at least 0.9, where 1 is the maximum; inactive = score below 0.9); conditions: mRNA level, 48 h; actives raise or lower the signal
In short: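 TGFA transcript quantified by qRT-PCR (Fluidigm arrays) against three housekeeping genes, after 48 hours chemical treatment of HepaRG cells. Top concentration 100 uM with half-log dilutions, 8 points, duplicates, 0.5% DMSO.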

[2] = read-out: Transforming Growth Factor (TGFB1), TGFB1 (gene 7040); assay: LTEA_HepaRG_TGFB1: Life Technologies and Expression Analysis (LTEA) Assay for Transforming Growth Factor (TGFB1) Transporter using HepaRG (AID 2283533; active = hit-call score of the fitted dose curve at least 0.9, where 1 is the maximum; inactive = score below 0.9); conditions: mRNA level, 48 h; actives raise or lower the signal
In short: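 HepaRG, 48 h post-plating, switched to serum-free induction medium; chemicals 100 uM top, half-log, 8 pts, 0.5% DMSO, dup; 48 h exposure; RNA → Fluidigm TaqMan qRT-PCR; norm ACTB/GAPDH/POLR2A; bidirectional fit vs DMSO.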

TIMP1, TIMP1 (gene 7076) = assay: LTEA_HepaRG_TIMP1: Life Technologies and Expression Analysis (LTEA) Assay for TIMP1 using HepaRG (AID 2283534; active = hit-call score of the fitted dose curve at least 0.9, where 1 is the maximum; inactive = score below 0.9;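 also: TaqMan qRT-PCR signal normalized to ACTB GAPDH and POLR2A housekeeping genes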); conditions: mRNA level, 48 h; actives raise or lower the signal
In short: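 Readout is TIMP1 mRNA level measured by qRT-PCR and normalized to three housekeeping genes. Human HepaRG cells were treated for 48 h in duplicate at eight concentrations up to 100 uM (0.5% DMSO); gain or loss fitted against DMSO.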

[3] = read-out: Tumor necrosis factor receptor 1 (TNFRSF1A), TNFRSF1A (gene 7132); assay: LTEA_HepaRG_TNFRSF1A: Life Technologies and Expression Analysis (LTEA) Assay for Tumor necrosis factor receptor 1 (TNFRSF1A) using HepaRG (AID 2283535; active = hit-call score of the fitted dose curve at least 0.9, where 1 is the maximum; inactive = score below 0.9); conditions: mRNA level, 48 h; actives raise or lower the signal
In short: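 Read-out is TNFRSF1A transcript level by TaqMan qRT-PCR, normalized to three housekeeping genes, scored as gain or loss of signal versus 0.5% DMSO. Human HepaRG cells received test chemicals for 48 h at up to 100 uM (half-log series).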

[4] = read-out: Thyroid Hormone Responsive (THRSP), THRSP (gene 7069); assay: LTEA_HepaRG_THRSP: Life Technologies and Expression Analysis (LTEA) Assay for Thyroid Hormone Responsive (THRSP) using HepaRG (AID 2283536; active = hit-call score of the fitted dose curve at least 0.9, where 1 is the maximum; inactive = score below 0.9); conditions: mRNA level, 48 h; actives raise or lower the signal
In short: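 THRSP transcript quantified by Fluidigm qRT-PCR against three housekeeping genes after 48 h chemical exposure of HepaRG cells in serum-free induction medium; eight-point half-log series, top 100 uM, 0.5% DMSO vehicle, duplicate wells.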

[5] = read-out: Cellular tumor antigen p53 (Homo sapiens) (UniProt P04637); assay: LTEA_HepaRG_TP53: Life Technologies and Expression Analysis (LTEA) Assay for Tumor Protein P53 (TP53) using HepaRG (AID 2283537; active = hit-call score of the fitted dose curve at least 0.9, where 1 is the maximum; inactive = score below 0.9); conditions: mRNA level, 48 h; actives raise or lower the signal
In short: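 HepaRG, 48 h exposure, top 100 uM, half-log 8-point, 0.5% DMSO vehicle, duplicates. Read: TP53 mRNA by TaqMan qRT-PCR, normalised to ACTB/GAPDH/POLR2A; bidirectional fit vs DMSO.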

[6] = read-out: UDP glucuronosyltransferase (UGT1A1), UGT1A1 (gene 54658); assay: LTEA_HepaRG_UGT1A1: Life Technologies and Expression Analysis (LTEA) Assay for UDP glucuronosyltransferase (UGT1A1) using HepaRG (AID 2283538; active = hit-call score of the fitted dose curve at least 0.9, where 1 is the maximum; inactive = score below 0.9); conditions: mRNA level, 48 h; actives raise or lower the signal
In short: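 mRNA induction or loss of UGT1A1, by TaqMan qRT-PCR, in duplicate HepaRG wells after 48 h exposure to half-log dilutions topping at 100 uM; DMSO (0.5%) served as baseline.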

[7] = read-out: UDP glucuronosyltransferase (UGT1A6), UGT1A6 (gene 54578); assay: LTEA_HepaRG_UGT1A6: Life Technologies and Expression Analysis (LTEA) Assay for UDP glucuronosyltransferase (UGT1A6) using HepaRG (AID 2283539; active = hit-call score of the fitted dose curve at least 0.9, where 1 is the maximum; inactive = score below 0.9); conditions: mRNA level, 48 h; actives raise or lower the signal
In short: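 HepaRG, 48 h post-plating switch to serum-free induction medium; chemical 48 h, 100 uM top, half-log x8, duplicate, 0.5% DMSO. Phenobarbital 1mM induction control. UGT1A6 mRNA by TaqMan qRT-PCR; gain/loss fit vs DMSO.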

[8] = read-out: X-box binding protein 1 (XBP1), XBP1 (gene 7494); assay: LTEA_HepaRG_XBP1: Life Technologies and Expression Analysis (LTEA) Assay for X-box binding protein 1 (XBP1) using HepaRG (AID 2283540; active = hit-call score of the fitted dose curve at least 0.9, where 1 is the maximum; inactive = score below 0.9); conditions: mRNA level, 48 h; actives raise or lower the signal
In short: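 Transcript levels of XBP1, measured by qRT-PCR and normalised to three housekeeping genes, were fitted bidirectionally relative to 0.5% DMSO controls. Human HepaRG cells received eight-point half-log dilutions from 100 uM for 48 h.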

[9] = LTEA_HepaRG_LDH_cytotoxicity: Cytotoxicity Assessment in the Life Technologies and Expression Analysis (LTEA) Assay (AID 2283563)
In short: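 Cells were thawed and plated for 48 h. Medium was then replaced with serum-free induction medium. Chemicals (8 half-log points, maximum 100 uM, 0.5% DMSO) were added in duplicate for 48 h, after which spent medium was assayed for LDH.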

[10] = TOX21_p53_BLA_p2_viability: Viability Assessment in the Tox21 HCT-116 p53 Agonism Beta-lactamase Assay, Phase 2 (AID 2283591);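 also: compound exposure lasted 16 h at 37 °C; actives lower the ATP signal meaning cytotoxicity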
In short: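 Cytotoxicity readout: CellTiter-Glo ATP luminescence, 30 min at room temperature, after the beta-lactamase read. Cells were HCT116 exposed 16 h at 37C to compounds pin-transferred at 217-fold dilution from DMSO stocks.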

[11] = target: Cellular tumor antigen p53 (Homo sapiens) (UniProt P04637); assay: TOX21_p53_BLA_p2_ratio: Tox21 HCT-116 p53 Agonism Beta-lactamase Assay, Ratio, Phase 2 (AID 2283592)
Cellular tumor antigen p53 (Homo sapiens), sequence (P04637 whole entry, looked up): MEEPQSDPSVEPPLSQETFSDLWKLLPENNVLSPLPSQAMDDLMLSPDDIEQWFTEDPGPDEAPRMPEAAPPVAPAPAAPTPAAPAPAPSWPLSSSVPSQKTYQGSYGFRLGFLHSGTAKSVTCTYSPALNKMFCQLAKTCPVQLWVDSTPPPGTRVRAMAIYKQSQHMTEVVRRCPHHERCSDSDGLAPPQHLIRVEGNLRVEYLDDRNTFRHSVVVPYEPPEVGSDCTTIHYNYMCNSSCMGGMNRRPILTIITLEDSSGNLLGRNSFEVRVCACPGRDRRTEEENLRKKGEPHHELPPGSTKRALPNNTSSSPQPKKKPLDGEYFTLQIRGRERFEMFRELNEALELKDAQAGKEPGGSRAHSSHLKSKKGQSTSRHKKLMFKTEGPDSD
In short: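 Plated HCT116 p53-bla cells (4000/well) received compound after 5 h, then 16 h at 37C/5% CO2. CCF4-AM added, 2 h RT. Ratio of 460 to 530 nm emission taken as the p53 reporter signal.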

[12] = TOX21_p53_BLA_p3_viability: Viability Assessment in the Tox21 HCT-116 p53 Agonism Beta-lactamase Assay, Phase 3 (AID 2283593);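 also: cells exposed to compound for 16 h before reading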
In short: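 Cellular ATP was quantified by CellTiter-Glo luminescence, read after 30 min at room temperature. Beforehand, HCT116 cells (4000/well) received compound 5 h post-seeding, 217-fold diluted from DMSO, then incubated 16 h at 37C.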

[13] = target: Cellular tumor antigen p53 (Homo sapiens) (UniProt P04637); assay: TOX21_p53_BLA_p3_ratio: Tox21 HCT-116 p53 Agonism Beta-lactamase Assay, Ratio, Phase 3 (AID 2283596)
In short: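 Cells were seeded at 4000/well, rested 5 h at 37C, then dosed with DMSO compound solutions (217-fold dilution) for 16 h. CCF4-AM substrate was loaded for 2 h at room temperature, and the 460/530 nm emission ratio was fitted for gain of signal versus DMSO.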

[14] = TOX21_p53_BLA_p4_viability: Viability Assessment in the Tox21 HCT-116 p53 Agonism Beta-lactamase Assay, Phase 4 (AID 2283597);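 also: hits lower the luminescence signal meaning cytotoxicity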
In short: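 Readout: ATP luminescence (CellTiter-Glo), measured 30 min after reagent addition at RT. The reagent followed a 2 h CCF4-AM incubation, and the cells had been exposed to compound for 16 h at 37C.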

[15] = target: Cellular tumor antigen p53 (Homo sapiens) (UniProt P04637); assay: TOX21_p53_BLA_p5_ratio: Tox21 HCT-116 p53 Agonism Beta-lactamase Assay, Ratio, Phase 5 (AID 2283599)
In short: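 Beta-lactamase reporter ratio (blue 460 nm over green 530 nm, 405 nm excitation) after 2 h CCF4-AM loading, in HCT-116 cells exposed 16 h at 37 C to compounds pinned at 217-fold dilution. Increases relative to DMSO baseline scored.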

[16] = TOX21_p53_BLA_p5_viability: Viability Assessment in the Tox21 HCT-116 p53 Agonism Beta-lactamase Assay, Phase 5 (AID 2283600)
In short: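 Workflow: seed 4000 cells per well, wait 5 h, add compounds (DMSO, 217-fold dilution), incubate 16 h, load CCF4-AM 2 h, add CellTiter-Glo, read luminescence after 30 min.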

[17] = target: Cellular tumor antigen p53 (Homo sapiens) (UniProt P04637); assay: TOX21_p53_BLA_p4_ratio: Tox21 HCT-116 p53 Agonism Beta-lactamase Assay, Ratio, Phase 4 (AID 2283601)
In short: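 Signal is the blue/green (460nm/530nm) ratio of cleaved versus uncleaved CCF4-AM substrate, read after 2 h substrate loading. Cells were HCT116 carrying the p53-responsive beta-lactamase reporter, dosed 16 h at 37C, 5% CO2; CellTiter-Glo measured in parallel.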

[18] = Tanguay_ZF_120hpf_MORT_legacy: (Legacy) Oregon State University Tanguay Lab 120 Hour Post-fertilization zebrafish Assay for Mortality (AID 2283633)
In short: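 5D WT zebrafish, chorion removed 4 hpf; 1 embryo/well from 6 hpf; static exposure to 120 hpf, 28C, dark, sealed. Final DMSO 0.64%. Readout: binary mortality, brightfield, 24 + 120 hpf; DMSO as negative control.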

Question: Which results are given for `c1cc[n+]2c(c1)-c1cccc[n+]1CC2`?
Answer: outcome [1]: inactive; outcome [2]: inactive; outcome (TIMP1, TIMP1 (gene 7076)): inactive; outcome [3]: inactive; outcome [4]: inactive; outcome [5]: inactive; outcome [6]: inactive; outcome [7]: inactive; outcome [8]: inactive; outcome [9]: inactive; outcome [10]: inactive; outcome [11]: inactive; outcome [12]: inactive; outcome [13]: inactive; AC50 [14]: 20 µM (active); outcome [15]: inactive; outcome [16]: inactive; outcome [17]: inactive; outcome [18]: inactive
